# Inconclusive results are not listed. Entries that show only a call come without a potency. Active and inactive are the calls of the source. Unless noted, the call rests on the fitted dose curve; in most records, active means well fitted curve in the direction sought with a large enough effect; inconclusive means small, poorly fitted or top-dose-only effect, or another doubt; inactive means no such curve, though single readings can be large; an effect the other way counts as inactive or inconclusive.
# Experiments:
# [1] = biological target: Cytochrome P450 3A4 (Homo sapiens) (UniProt P08684); experiment: qHTS Assay for Inhibitors and Substrates of Cytochrome P450 3A4 (AID 884); further: nearly all actives have a fitted effect of over 50% in size; further: potency means the concentration at half of the fitted maximal effect
# Method in brief: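 Luminescent readout of luciferin produced by CYP3A4 (20 nM) dealkylation of Luciferin-PPXE, 25 uM (its KM). NADPH-driven reaction ran 60 min at RT after 10 min compound preincubation; data scaled to 57 uM ketoconazole as 100% inhibition.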
# [2] = biological target: Cytochrome P450 3A4 (Homo sapiens) (UniProt P08684); experiment: qHTS Assay for Activators of Cytochrome P450 3A4 (AID 885); further: nearly all actives have a fitted effect of over 65% in size; further: potency means the concentration at half of the fitted maximal effect
# Method in brief: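 CYP3A4 activity: Luciferin-PPXE O-dealkylation, 25uM substrate, 200mM KPO4, RT throughout. Read-out is luciferase luminescence; higher values reflect activation.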
# [3] = Confirmation and Secondary Assay for Modulators of Hemoglobin Beta Chain Splicing at IVS2 654 locus (AID 910);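 further: HeLa cells stably carrying EGFP split by mutant beta-globin IVS2-654 intron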
# Method in brief: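 HeLa cells stably expressing EGFP interrupted by β-globin IVS2-654 intron, seeded overnight in Opti-MEM/2% FCS, then treated 2 days at 37 °C. Restored splicing read as total peak GFP intensity per well by laser scanning cytometry (488 nm excitation, 500–520 nm emission); 500 nM antisense PNA as control.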
# [4] = qHTS Assay for Lipid Storage Modulators (AID 1519; calls by dose curve); details: Drosophila S3 cells, BODIPY lipid droplet/cell ratio, laser cytometry, cells loaded with oleic acid; for activity change, negative = inhibition: at 57.5 µM (top of the series)
# Method in brief: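 Cells seeded at 5,000 per well were treated with compounds over a concentration series and loaded with oleic acid (400 uM, as added). Lipid droplet fluorescence (488 nm excitation, 500-530 nm channel) was read by laser-scanning cytometry and normalized to 20 uM Triacsin C.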
# [5] = biological target: Ubiquitin carboxyl-terminal hydrolase 1 (Homo sapiens) (UniProt O94782); experiment: Inhibitors of USP1/UAF1: Pilot qHTS (AID 504865); further: nearly all actives have a fitted effect of over 35% in size; further: potency means the concentration at half of the fitted maximal effect;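 on activity change, negative = inhibition: rhodamine fluorescence freed from ubiquitin-rhodamine substrate followed over time; top concentration of the series differs between compounds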
# Method in brief: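 In 50mM HEPES pH 7.8 containing 0.5mM EDTA, 1mM TCEP, 0.1 mg/ml BSA and 0.01% Tween-20, 1nM USP1/UAF1 is exposed to compound for 15 min, then Ub-Rho (150nM final) is added and fluorescence is read over time.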
# [6] = biological target: DNA dC->dU-editing enzyme APOBEC-3G (Homo sapiens) (UniProt Q9HC16); experiment: qHTS for inhibitors of Vif-A3G interactions: Validation (AID 588379)
# Method in brief: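 Yellow fluorescence (Ex 488, Em 500-530) of Vif-coexpressing HeLa A3G-eYFP cells, scanned by Acumen cytometer, reports blocked A3G degradation. Cells plated at 700/well overnight at 37 deg C before compound addition, then a further overnight compound incubation at 37 deg C.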
# [7] = Confirmation and Secondary Assay for Modulators of Hemoglobin Beta Chain Splicing at IVS2 705 locus (AID 930);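 further: HeLa cells stably expressing the EGFP-705 splicing reporter; GFP fluorescence per well restored by corrected splicing of the IVS2-705 intron in EGFP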
# Method in brief: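 Assay measures total GFP intensity per well in HeLa EGFP-705 cells after 2 days with compound; mis-splicing normally truncates EGFP, so fluorescence indicates corrected splicing.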
# [8] = biological target: Luciferin 4-monooxygenase (Photinus pyralis) (UniProt P08659); experiment: Biochemical firefly luciferase enzyme assay for NPC (AID 624030);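 further: purified P. pyralis luciferase at 10 nM with luciferin and ATP substrate; nearly all actives have a fitted effect of over 70% in size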
# Method in brief: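 Purified P. pyralis luciferase at 10 nM in 50 mM Tris Acetate (final), luminescence read within 5 minutes of enzyme addition to compounds. Activity normalised to PTC124 versus DMSO; concentration-response curves classed by r2, magnitude and activity.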
# [9] = measured here: cell count channel max response
# [10] = measured here: lipid channel max response
# Cytochrome P450 3A4 (Homo sapiens), sequence (P08684 whole entry, looked up): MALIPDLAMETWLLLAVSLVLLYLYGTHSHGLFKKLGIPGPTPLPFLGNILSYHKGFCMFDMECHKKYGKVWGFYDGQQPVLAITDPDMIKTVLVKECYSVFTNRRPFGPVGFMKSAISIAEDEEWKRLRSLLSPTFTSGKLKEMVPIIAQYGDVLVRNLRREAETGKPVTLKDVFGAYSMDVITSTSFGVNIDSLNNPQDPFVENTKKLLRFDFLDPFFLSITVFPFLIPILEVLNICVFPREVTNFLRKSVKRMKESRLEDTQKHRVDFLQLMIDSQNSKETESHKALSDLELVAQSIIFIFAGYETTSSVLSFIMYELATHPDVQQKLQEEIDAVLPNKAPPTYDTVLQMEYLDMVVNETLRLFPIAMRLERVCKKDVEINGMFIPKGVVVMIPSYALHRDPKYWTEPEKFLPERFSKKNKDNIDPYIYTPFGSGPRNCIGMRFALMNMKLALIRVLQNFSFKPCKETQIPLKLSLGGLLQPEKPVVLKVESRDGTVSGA
# Ubiquitin carboxyl-terminal hydrolase 1 (Homo sapiens), sequence (O94782 whole entry, looked up): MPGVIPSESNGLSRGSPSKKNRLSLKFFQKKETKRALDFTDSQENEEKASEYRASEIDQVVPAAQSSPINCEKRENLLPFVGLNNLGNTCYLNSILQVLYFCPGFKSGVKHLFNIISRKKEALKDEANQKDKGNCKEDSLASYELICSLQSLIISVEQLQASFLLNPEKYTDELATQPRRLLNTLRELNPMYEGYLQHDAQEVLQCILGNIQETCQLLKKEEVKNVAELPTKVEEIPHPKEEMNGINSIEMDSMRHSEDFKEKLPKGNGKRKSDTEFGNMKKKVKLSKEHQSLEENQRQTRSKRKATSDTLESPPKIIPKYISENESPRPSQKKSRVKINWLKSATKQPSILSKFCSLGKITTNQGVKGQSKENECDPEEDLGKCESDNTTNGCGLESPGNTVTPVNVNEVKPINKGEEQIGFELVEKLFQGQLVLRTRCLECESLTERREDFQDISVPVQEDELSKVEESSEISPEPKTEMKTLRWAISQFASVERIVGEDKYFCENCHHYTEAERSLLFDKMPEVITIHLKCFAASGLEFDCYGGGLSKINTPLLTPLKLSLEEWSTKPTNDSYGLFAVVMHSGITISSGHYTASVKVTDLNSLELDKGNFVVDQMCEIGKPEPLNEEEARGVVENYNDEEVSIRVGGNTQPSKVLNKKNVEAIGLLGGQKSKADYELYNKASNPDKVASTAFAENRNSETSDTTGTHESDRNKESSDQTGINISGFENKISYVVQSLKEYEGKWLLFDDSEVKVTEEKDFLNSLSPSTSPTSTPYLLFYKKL
# DNA dC->dU-editing enzyme APOBEC-3G (Homo sapiens), sequence (Q9HC16 whole entry, looked up): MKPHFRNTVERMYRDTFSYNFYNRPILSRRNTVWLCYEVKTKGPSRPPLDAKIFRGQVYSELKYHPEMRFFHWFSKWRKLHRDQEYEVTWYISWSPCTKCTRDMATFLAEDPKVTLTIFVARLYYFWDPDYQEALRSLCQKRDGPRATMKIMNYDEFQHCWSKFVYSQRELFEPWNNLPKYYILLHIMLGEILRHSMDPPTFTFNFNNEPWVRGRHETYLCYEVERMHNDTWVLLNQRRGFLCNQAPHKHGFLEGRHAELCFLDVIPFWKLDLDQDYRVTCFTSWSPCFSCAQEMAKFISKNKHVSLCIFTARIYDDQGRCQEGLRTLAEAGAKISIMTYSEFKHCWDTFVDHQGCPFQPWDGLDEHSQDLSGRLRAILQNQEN
# Luciferin 4-monooxygenase (Photinus pyralis), sequence (P08659 whole entry, looked up): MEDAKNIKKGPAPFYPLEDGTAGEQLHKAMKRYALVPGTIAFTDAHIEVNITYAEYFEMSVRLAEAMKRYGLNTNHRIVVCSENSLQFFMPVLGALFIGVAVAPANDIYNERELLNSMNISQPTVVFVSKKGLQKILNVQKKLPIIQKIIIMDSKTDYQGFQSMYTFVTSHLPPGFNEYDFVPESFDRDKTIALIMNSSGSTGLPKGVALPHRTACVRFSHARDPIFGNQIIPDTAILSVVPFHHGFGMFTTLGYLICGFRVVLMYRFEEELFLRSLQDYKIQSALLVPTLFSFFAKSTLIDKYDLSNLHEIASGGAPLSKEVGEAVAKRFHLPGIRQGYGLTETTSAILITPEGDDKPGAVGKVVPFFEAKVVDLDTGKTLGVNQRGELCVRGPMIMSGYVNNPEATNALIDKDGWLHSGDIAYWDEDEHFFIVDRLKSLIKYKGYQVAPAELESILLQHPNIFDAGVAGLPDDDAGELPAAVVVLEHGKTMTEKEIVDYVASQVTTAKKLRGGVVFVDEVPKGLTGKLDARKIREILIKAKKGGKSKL
SMILES,Potency [1],Potency [2],Potency [3],"activity change, negative = inhibition [4]","max response [4, 9] [%]","max response [4, 10] [%]",Potency [5],outcome [6],Potency [7],Potency [8]
C=C1C2CC[C@@]3(C)C(c4ccoc4)OC(=O)C[C@@]13OC1CC(=O)C(C)(C)C(CC(=O)OC)[C@]12C (stereo partly specified),5.01 µM (active),inactive,inactive,0.233% (inactive),-7.73,-5.31,inactive,–,–,–
C[C@@H]1O[C@@H](O[C@H]2[C@H](Oc3cc(O)c4c(c3)O[C@H](c3ccc(O)cc3)CC4=O)O[C@H](CO)[C@@H](O)[C@@H]2O)[C@H](O)[C@H](O)[C@H]1O,inactive,–,–,-1.6% (inactive),-6.96,-9.22,inactive,inactive,–,–
CC(=O)OCC(=O)C1CCC2C3CCC4=CC(=O)CC[C@@]4(C)C3CC[C@]12C (stereo partly specified),inactive,3.16 µM (active),inactive,5.85% (inactive),5.1,13.2,inactive,–,inactive,–
O=C(O)C1(O)C[C@H](O)C(O)[C@@H](O)C1 (stereo partly specified),inactive,–,–,-0.572% (inactive),-6.02,-7.19,inactive,inactive,–,–
Cc1cc(=O)oc2cc(O[C@@H]3O[C@H](C(=O)O)[C@@H](O)[C@H](O)[C@H]3O)ccc12,inactive,–,–,7.88% (inactive),8.78,16.3,inactive,inactive,–,–
COc1ccc(/C=C/C(=O)c2ccc(O)cc2O)cc1OC,1.26 µM (active),inactive,inactive,-12.3% (inactive),-8.55,-18.6,inactive,–,inactive,–
OCC1OC(Oc2cccc3cccnc23)C(O)C(O)C1O (stereo unspecified),inactive,–,–,-4.73% (inactive),-12.4,-14.1,inactive,inactive,–,–
O=c1cc(-c2cccc(O)c2)oc2ccc(O)cc12,3.98 µM (active),inactive,inactive,13.1% (inactive),3.49,17.7,inactive,–,inactive,–
O=C1c2ccccc2C(=O)c2c(O)c(O)cc(O)c21,–,inactive,inactive,12.2% (inactive),-4.21,7.97,25.1 µM (active),inactive,inactive,–
Nc1ccn([C@@H]2O[C@H](CO)[C@@H](OP(=O)(O)O)[C@H]2O)c(=O)n1,–,inactive,–,4.4% (inactive),7.76,8.34,inactive,inactive,–,–
Cc1cc(=O)c2c(O)cc(O)c(C)c2o1,25.1 µM (active),inactive,inactive,14% (inactive),5.24,21.1,inactive,–,–,–
COc1cc(OC)c2c(=O)c(O)c(-c3ccc(OC)c(OC)c3)oc2c1,2.51 µM (active),inactive,inactive,4.09% (inactive),5.03,9.16,inactive,–,inactive,–
Nc1ncnc2c1ncn2C1CC(O)C(CO)O1 (stereo unspecified),inactive,–,inactive,-2.62% (inactive),-5.57,-5.3,inactive,inactive,inactive,–
N[C@H](CO)Cc1cnc[nH]1,inactive,–,–,3.9% (inactive),11.7,15.8,inactive,inactive,–,–
NCC1O[C@@H](OC2C(N)C[C@H](N)[C@@H](O[C@H]3OC(CO)C(O)C(N)C3O)C2O)C(N)C(O)C1O (stereo partly specified),inactive,–,inactive,2.92% (inactive),11.9,7.99,inactive,–,inactive,inactive
O=C(O)C(O)C(O)C(O)C(O)C(=O)O (stereo unspecified),inactive,–,inactive,5% (inactive),3.45,13,inactive,–,inactive,inactive
CC1=CC(=O)[C@@H]2C[C@H]1C2(C)C,inactive,–,–,4.82% (inactive),-1.97,-0.655,inactive,inactive,–,–
O=c1cc(-c2ccccc2)oc2cccc(O)c12,–,inactive,inactive,19.1% (inactive),2.34,21.9,inactive,inactive,inactive,–
O=c1[nH]c(=O)n([C@@H]2O[C@H](CO)[C@@H](O)[C@H]2O)cc1F,inactive,–,–,-3.28% (inactive),0.66,-5.85,inactive,inactive,–,–
C=C1CC/C=C(\C)CC[C@@H]2[C@@H]1CC2(C)C,inactive,–,–,-10.6% (inactive),-19.4,-26.5,inactive,inactive,–,–
CC[C@H](C)[C@H](NC(=O)OCC1c2ccccc2-c2ccccc21)C(=O)O,31.6 µM (active),inactive,–,-4.14% (inactive),1.47,-2.84,inactive,inactive,–,–
COC(=O)CC1C(C)(C)C(=O)C2CC3=C4CC(=O)OC(c5ccoc5)[C@]4(C)CCC3[C@@]1(C)C2=O (stereo partly specified),1.58 µM (active),inactive,inactive,1.08% (inactive),14.1,18,inactive,–,inactive,–
COc1ccc2c(c1OC)C(=O)O[C@H]2C1c2c(cc3c(c2OC)OCO3)CCN1C (stereo partly specified),–,inactive,inactive,8.59% (inactive),20.9,32.4,inactive,inactive,inactive,–
CCCCCC(=O)Cc1cc(O)cc(O)c1C(=O)Oc1cc(CC(=O)CCCCC)c(C(=O)O)c(OC)c1,15.8 µM (active),inactive,inactive,4.27% (inactive),7.66,16.1,inactive,–,inactive,–
COc1cc(OC)c2c(=O)c(OC)c(-c3ccc(OC)c(OC)c3)oc2c1,1.26 µM (active),inactive,inactive,1.54% (inactive),14.1,15.7,inactive,–,–,–
C=C1C2CC[C@@]3(C)C(c4ccoc4)OC(=O)C[C@@]13OC1CC(=O)C(C)(C)C(C(O)C(=O)OC)[C@]12C (stereo partly specified),2.51 µM (active),inactive,inactive,-0.848% (inactive),11.1,18.5,inactive,–,inactive,–
